# Where “and” joins values, the source holds several entries; their conditions need not be identical. Equal values may be shown once. Inconclusive results are not listed. Entries that show only a call come without a potency. More than one record can exist for a structure, and the calls need not agree. Calls of active or inactive are those of the source. Unless noted, calls follow the shape of the dose curve; as a rule, active = well fitted curve in the direction sought with a large enough effect in the repeat runs; inconclusive = weak or mixed curves; inactive = no such curve, though single readings can be large; an effect the other way counts as inactive or inconclusive.
# Experiments:
# [1] = A CellTox Green Cytotoxicity Assay to monitor cytotoxicity in HEK293 cells - 32 hour (AID 1224881); details: CellTox Green fluorescence; series mostly up to 76.8 µM; also: nearly all actives have a fitted effect of over 40% in size; also: potency is read from the fitted curve at half-maximal effect
# Summary of the method: (§1)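 Cells (HEK293, 600/well) and dye reagent are dispensed together. After 5 h at 37 C, 23 nL compound is pinned in. Plates stay at 37 C for 40 h with fluorescence read at 0h, 8h, 16h, 24h, 32h and 40h.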
# [2] = A CellTox Green Cytotoxicity Assay to monitor cytotoxicity in HepG2 cells - 0 hour (AID 1224882); details: CellTox Green fluorescence; series mostly up to 76.8 µM; also: nearly all actives have a fitted effect of over 35% in size; also: potency is read from the fitted curve at half-maximal effect
# Summary of the method: (§2)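 Cells and non-lytic dye reagent are dispensed together (600 HepG2 cells/well) and incubated 5 h before DMSO compound transfer. Kinetic fluorescence is then recorded in the same wells during 40 h at 37 C.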
# [3] = A CellTox Green Cytotoxicity Assay to monitor cytotoxicity in HEK293 cells - 8 hour (AID 1224884); details: CellTox Green fluorescence; series mostly up to 76.8 µM; also: nearly all actives have a fitted effect of over 35% in size; also: potency is read from the fitted curve at half-maximal effect
# Summary of the method: as §1
# [4] = qHTS RealTime-Glo MT Cell Viability Assay in HepG2 cells - 16 hour (AID 1224885); details: RealTime-Glo luminescence; series mostly up to 76.8 µM; also: nearly all actives have a fitted effect of over 50% in size
# Summary of the method: (§3)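 Cells + NanoLuc/prosubstrate dispensed (600 cells/well) → 5 h at 37 C/5% CO2 → compounds in DMSO transferred → 40 h incubation at 37 C, luminescence read at 0, 8, 16, 24, 32, 40 h.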
# [5] = qHTS RealTime-Glo MT Cell Viability Assay in HEK293 cells - 24 hour (AID 1224886); details: RealTime-Glo luminescence; series mostly up to 76.8 µM; also: top concentration of the series differs between compounds; nearly all actives have a fitted effect of over 50% in size
# Summary of the method: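 Tox21 10K qHTS, HEK293, 600 cells/well, RealTime-Glo reagent co-dispensed with cells; 5 h preincubation, compound by pintool, 37 C, luminescence at 0–40 h.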
# [6] = qHTS RealTime-Glo MT Cell Viability Assay in HEK293 cells - 8 hour (AID 1224887); details: RealTime-Glo luminescence; series mostly up to 76.8 µM; also: top concentration of the series differs between compounds; nearly all actives have a fitted effect of over 50% in size
# Summary of the method: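 Real-time viability in HEK293: signal arises when living cells convert a prosubstrate for NanoLuc in the medium, so luminescence tracks viable cell number. Compound (23 nL, DMSO) added 5 h post-seeding; kinetic reads at 0–40 h, 37 C.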
# [7] = A CellTox Green Cytotoxicity Assay to monitor cytotoxicity in HEK293 cells - 16 hour (AID 1224888); details: CellTox Green fluorescence; series mostly up to 76.8 µM; also: nearly all actives have a fitted effect of over 35% in size
# Summary of the method: as §1
# [8] = qHTS RealTime-Glo MT Cell Viability Assay in HepG2 cells - 0 hour (AID 1224889); details: RealTime-Glo luminescence; series mostly up to 76.8 µM; also: nearly all actives have a fitted effect of over 50% in size
# Summary of the method: as §3
# [9] = A CellTox Green Cytotoxicity Assay to monitor cytotoxicity in HepG2 cells - 8 hour (AID 1224890); details: CellTox Green fluorescence; series mostly up to 76.8 µM; also: nearly all actives have a fitted effect of over 45% in size; also: potency is read from the fitted curve at half-maximal effect
# Summary of the method: as §2
# [10] = qHTS assay to identify small molecule antagonists of the estrogen receptor alpha (ER-alpha) signaling pathway using the BG1 cell line in the presence of 0.1 nM 17-beta-estradiol - cell viability counter screen (AID 1259241); details: VM7Luc4E2 (BG1) viability, CellTiter-Fluor protease, 22 h, 0.1 nM estradiol agonist added; series mostly up to 92.4 µM; also: nearly all actives have a fitted effect of over 40% in size
# Summary of the method: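 CellTiter-Fluor read (30 min, 37C) on ER-alpha/ERE-luc VM7Luc4E2 cells; 22 hr compound treatment; agonist 0.1 nM E2 final; same-well multiplex.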
# [11] = qHTS assay to identify small molecule antagonists of the androgen receptor (AR) signaling pathway using the MDA cell line in the presence of 0.5 nM R1881 - cell viability counter screen (AID 1259242); details: MDA-kb2 viability, CellTiter-Fluor protease fluorescence, 16 h; series mostly up to 92.4 µM; also: nearly all actives have a fitted effect of over 45% in size
# Summary of the method: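 Steps: plate MDA-kb2 cells, rest 5 hr at 37C without CO2; pin in compounds in DMSO; add R1881 to 0.5 nM final; incubate 16 hr; add CellTiter-Fluor, 30 min; read fluorescence.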
# [12] = target: Estrogen receptor (Homo sapiens) (UniProt P03372); assay: qHTS assay to identify small molecule antagonists of the estrogen receptor alpha (ER-alpha) signaling pathway using the BG1 cell line in the presence of 0.1 nM 17-beta-estradiol (AID 1259244); details: VM7Luc4E2 (BG1) ERE-luciferase, antagonist mode, 0.1 nM E2, 22 h; series mostly up to 92.4 µM; also: nearly all actives have a fitted effect of over 50% in size
# Summary of the method: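 Antagonist mode: compounds in DMSO are pinned onto VM7Luc4E2 reporter cells, 0.1 nM final 17beta-estradiol is added, and after 22 h at 37C luciferase luminescence is measured with ONE-Glo.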
# [13] = qHTS assay to identify small molecule HDAC inhibitors (AID 1259364); details: HCT-116 HDAC-Glo I/II luminescence, 2 h; series mostly up to 92.4 µM;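 also: wild-type HCT-116 cells with endogenous class I/II HDAC activity; top concentration of the series differs between compounds; nearly all actives have a fitted effect of over 45% in size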
# Summary of the method: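 Cells (HCT-116, wild type) are seeded at 1,500 per well, incubated overnight, treated with compound in DMSO for 2 hr, then developed with HDAC-Glo I/II reagent for 30 min at room temperature.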
# [14] = qHTS assay to identify small molecule HDAC inhibitors - cell viability counter screen (AID 1259365); details: HCT-116 viability, CellTiter-Glo ATP luminescence, 2 h; series mostly up to 92.4 µM; also: nearly all actives have a fitted effect of over 50% in size
# Summary of the method: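 To flag cytotoxic hits, 1,500 wild-type HCT-116 cells per well, plated the day before, receive test compounds for 2hr at 37 C before CellTiter-Glo reagent and a luminescence read.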
# [15] = qHTS assay to identify small molecule agonists of the sonic hedgehog signaling (Shh) pathway - cell viability counter screen (AID 1259366); details: NIH/3T3 Gli1-Luc viability, CellTiter-Fluor, 24 h; series mostly up to 92.4 µM; also: nearly all actives have a fitted effect of over 50% in size
# Summary of the method: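 Fluorescence from CellTiter-Fluor reports live cells in this counter screen. NIH/3T3-derived Gli1-Luc reporter cells receive test compounds for 24hr at 37C; reagent goes in at 23hr.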
# [16] = qHTS assay to identify small molecule antagonists of the sonic hedgehog signaling (Shh) pathway - cell viability counter screen (AID 1259367); details: NIH/3T3 Gli1-Luc viability, CellTiter-Fluor, 24 h; series mostly up to 92.4 µM; also: nearly all actives have a fitted effect of over 55% in size
# Summary of the method: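 Cytotoxicity was assessed in parallel with Shh reporter activity by measuring live-cell protease fluorescence (CellTiter-Fluor) in NIH/3T3 cells stably carrying Gli1-Luc, treated with compound under conditioned medium stimulation for 23 hr plus 1 hr reagent incubation.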
# [17] = qHTS assay to identify small molecule agonists of the sonic hedgehog signaling (Shh) pathway (AID 1259368; calls by dose curve;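 also: NIH/3T3-derived 3T3Gli1-Luc cells carrying a stable Gli1-driven firefly luciferase reporter; nearly all actives have a fitted effect of over 15% in size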); details: NIH/3T3 Gli1-Luc reporter, luciferase, 24 h, stronger effect = higher value; series mostly up to 92.4 µM
# Summary of the method: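 Cells of a mouse NIH/3T3 clone stably expressing luciferase under the Gli1 transcriptional response element are exposed to test chemicals for 24 hr at 37 C. Pathway activation is detected as a rise in luminescence.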
# [18] = qHTS assay to identify small molecule phospholipidosis (PLD) inducers (AID 1259344; active = well fitted curve in the direction sought with a large enough effect; an effect the other way counts as inactive or inconclusive); details: HepG2 phospholipidosis, LipidTOX Red imaging, 24 h; series mostly up to 38.3 µM
# Summary of the method: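 Cells (HepG2, 900 per well) attach for 4 h, receive LipidTOX Red and compound together, incubate 24 h at 37 C, are fixed 30 min with paraformaldehyde/Hoechst, then imaged at one site per well.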
# [19] = target: Androgen receptor (Homo sapiens) (UniProt P10275); assay: qHTS assay to identify small molecule antagonists of the androgen receptor (AR) signaling pathway using the MDA cell line in the presence of 0.5 nM R1881 (AID 1259243); details: MDA-kb2 MMTV-luciferase, R1881 0.5 nM, 16 h; series mostly up to 92.4 µM; also: nearly all actives have a fitted effect of over 50% in size
# Summary of the method: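 Stably transfected MDA-kb2 cells express luciferase from an MMTV promoter bearing both AR and GR response elements. Compounds plus 0.5 nM R1881 (final) were incubated 16 hr at 37C without CO2, then luminescence measured.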
# [20] = A CellTox Green Cytotoxicity Assay to monitor cytotoxicity in HepG2 cells - 32 hour (AID 1224883); details: CellTox Green fluorescence; series mostly up to 76.8 µM; also: nearly all actives have a fitted effect of over 50% in size
# Summary of the method: as §2
# Chain of Estrogen receptor (Homo sapiens) (P03372 whole entry, looked up): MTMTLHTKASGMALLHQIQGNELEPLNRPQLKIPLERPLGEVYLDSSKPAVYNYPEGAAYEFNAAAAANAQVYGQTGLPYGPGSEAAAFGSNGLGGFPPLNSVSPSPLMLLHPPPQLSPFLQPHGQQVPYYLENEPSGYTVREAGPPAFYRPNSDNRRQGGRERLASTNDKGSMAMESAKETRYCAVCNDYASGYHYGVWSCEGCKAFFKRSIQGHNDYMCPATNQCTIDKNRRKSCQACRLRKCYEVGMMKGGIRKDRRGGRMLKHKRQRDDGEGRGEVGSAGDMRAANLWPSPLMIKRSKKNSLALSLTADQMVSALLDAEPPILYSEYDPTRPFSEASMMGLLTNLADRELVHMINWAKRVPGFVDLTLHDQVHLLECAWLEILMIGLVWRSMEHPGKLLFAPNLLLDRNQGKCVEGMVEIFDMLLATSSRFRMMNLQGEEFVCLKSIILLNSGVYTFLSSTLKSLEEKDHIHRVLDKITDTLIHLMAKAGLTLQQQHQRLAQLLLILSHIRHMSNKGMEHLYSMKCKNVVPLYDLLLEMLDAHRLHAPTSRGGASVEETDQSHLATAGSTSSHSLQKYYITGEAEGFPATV
# Chain of Androgen receptor (Homo sapiens) (P10275 whole entry, looked up): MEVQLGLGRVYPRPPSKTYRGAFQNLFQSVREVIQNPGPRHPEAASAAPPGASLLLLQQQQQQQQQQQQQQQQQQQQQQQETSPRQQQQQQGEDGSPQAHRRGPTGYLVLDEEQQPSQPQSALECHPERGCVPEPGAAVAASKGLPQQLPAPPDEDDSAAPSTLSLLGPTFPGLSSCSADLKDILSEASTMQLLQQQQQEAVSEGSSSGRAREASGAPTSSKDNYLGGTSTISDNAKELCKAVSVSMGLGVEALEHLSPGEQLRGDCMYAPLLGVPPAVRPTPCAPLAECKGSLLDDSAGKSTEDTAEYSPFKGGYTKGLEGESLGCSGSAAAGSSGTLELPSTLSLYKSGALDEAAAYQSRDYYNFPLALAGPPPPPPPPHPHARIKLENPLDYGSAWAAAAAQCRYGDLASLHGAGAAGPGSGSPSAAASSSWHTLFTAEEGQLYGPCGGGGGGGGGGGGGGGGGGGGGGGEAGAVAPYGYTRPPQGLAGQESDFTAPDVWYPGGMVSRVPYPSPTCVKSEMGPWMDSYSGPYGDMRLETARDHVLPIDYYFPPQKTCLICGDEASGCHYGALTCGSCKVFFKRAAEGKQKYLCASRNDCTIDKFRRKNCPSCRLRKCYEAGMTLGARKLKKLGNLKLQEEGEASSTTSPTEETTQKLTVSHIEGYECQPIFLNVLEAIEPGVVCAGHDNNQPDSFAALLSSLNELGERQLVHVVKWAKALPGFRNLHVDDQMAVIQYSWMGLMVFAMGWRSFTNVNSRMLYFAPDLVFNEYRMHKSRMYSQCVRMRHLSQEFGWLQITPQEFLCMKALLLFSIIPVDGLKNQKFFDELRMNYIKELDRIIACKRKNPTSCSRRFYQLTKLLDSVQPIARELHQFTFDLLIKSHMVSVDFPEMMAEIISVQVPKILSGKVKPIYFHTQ
Structure (SMILES),Potency [1],Potency [2],Potency [3],outcome [4],outcome [5],outcome [6],Potency [7],outcome [8],Potency [9],outcome [10],outcome [11],Potency [12],Potency [13],outcome [14],Potency [15],Potency [16],outcome [17],Potency [18],Potency [19],Potency [20]
Cl/C=C/Cl,inactive,inactive,inactive,inactive,inactive,inactive,inactive,inactive,inactive,inactive,inactive,inactive,inactive,inactive,inactive,inactive,inactive,–,–,–
Nc1cccc(Cl)c1,inactive,inactive,inactive,inactive,inactive,inactive,inactive,inactive,inactive,inactive,inactive,inactive,–,inactive,inactive,inactive,inactive,–,–,–
O=C(O)COc1ccccc1,inactive,inactive,inactive,inactive,inactive,inactive,inactive,inactive,inactive,inactive,inactive,inactive,inactive,inactive,inactive,inactive,inactive,inactive,–,–
O=C(O)CCCc1ccc(N(CCCl)CCCl)cc1,inactive,inactive,inactive,inactive,inactive,inactive,inactive,inactive,inactive,inactive,inactive,inactive,inactive,inactive,inactive,inactive,inactive,inactive,–,–
CNC(=O)O/N=C/C(C)(C)S(C)=O (centres undefined),inactive,inactive,inactive,inactive,inactive,inactive,inactive,inactive,inactive,inactive,inactive,inactive,inactive,inactive,inactive,inactive,inactive,–,–,–
O=C(O)C(Br)Br,inactive,inactive,inactive,inactive,inactive,inactive,inactive,inactive,inactive,inactive,inactive,inactive,–,inactive,inactive,inactive,inactive,–,–,–
CC(C)c1cccc(C(C)C)c1O,24.5 µM (active) and 43.6 µM (active) and inactive,inactive and 43.6 µM (active),inactive and 43.6 µM (active),inactive,inactive,inactive,–,inactive,43.6 µM (active) and inactive,inactive,inactive,inactive,–,inactive,inactive,inactive,inactive,inactive,inactive,–
Cc1cc(Cl)ccc1OC(C)C(=O)O (centres undefined),–,inactive,inactive,inactive,inactive,inactive,inactive,inactive,inactive,inactive,inactive,inactive,inactive,inactive,inactive,inactive,inactive,–,–,inactive
O=[N+]([O-])c1ccc(Cl)c(Cl)c1,inactive,inactive,inactive,inactive,inactive,inactive,inactive,inactive,inactive,inactive,inactive,inactive,inactive,inactive,inactive,inactive,inactive,–,–,–
COc1cc(-c2ccc(N)c(OC)c2)ccc1N,inactive,inactive,inactive,inactive,inactive,inactive,inactive,inactive,inactive,inactive,inactive,–,–,inactive,inactive,inactive,inactive,–,–,–
CCOP(=S)(OCC)Oc1cc(C)nc(C(C)C)n1,inactive,inactive,inactive,inactive,inactive,inactive,inactive,inactive,inactive,inactive,inactive,–,inactive,inactive,inactive,inactive,inactive,inactive,–,–
C=CC(=O)OCCCCCC(C)C,–,inactive,inactive,inactive,inactive,inactive,inactive,inactive,inactive,inactive,inactive,inactive,inactive,inactive,inactive,inactive,inactive,–,inactive,inactive
Oc1c(Br)cc(Br)cc1Br,–,inactive,inactive,inactive,inactive,inactive,inactive,inactive,inactive,inactive,inactive,inactive,–,inactive,inactive,inactive,inactive,inactive,–,inactive
CNc1cnn(-c2cccc(C(F)(F)F)c2)c(=O)c1Cl,inactive,inactive,inactive,inactive,inactive,inactive,inactive,inactive,inactive,inactive,inactive,–,–,inactive,inactive,inactive,inactive,–,–,–
CCSC(=O)N1CCCCCC1,inactive,inactive,inactive,inactive,inactive,inactive,inactive,inactive,inactive,inactive,inactive,inactive,inactive,inactive,inactive,inactive,inactive,–,–,–
Cc1cccc(N)c1,–,inactive,inactive,inactive,inactive,inactive,inactive,inactive,inactive,inactive,inactive,inactive,inactive,inactive,inactive,inactive,inactive,–,–,inactive
Cl[C@H]1OCCO[C@@H]1Cl,inactive,inactive,inactive,inactive,inactive,inactive,inactive,inactive,inactive,inactive,inactive,–,–,inactive,inactive,inactive,inactive,–,–,–

# Reference: PubChem BioAssay (Tox21)
